# Where “and” joins values, the source holds several entries; their conditions need not be identical. Equal entries are not always repeated. A structure can be active in one record and inactive in another. Calls of active or inactive are those of the source. Where a call stands in place of a potency, no number is given. Unless noted, the call rests on the fitted dose curve; in most records, active means well fitted curve in the direction sought with a large enough effect in the repeat runs; inconclusive means weak or mixed curves; inactive means no such curve, though single readings can be large; an effect the other way counts as inactive or inconclusive.
# Legend:
# [1] = qHTS assay to identify small molecule antagonists of the glucocorticoid receptor (GR) signaling pathway - cell viability counter screen (AID 720693); further: nearly all actives have a fitted effect of over 55% in size
# [2] = qHTS assay for identifying genotoxic compounds that show differential cytotoxicity against isogenic chicken DT40 cell lines with known DNA damage response pathways - wild type cell line (AID 743012); further: nearly all actives have a fitted effect of over 60% in size; further: potency means the concentration at half of the fitted maximal effect
# Procedure, shortened: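 First, wild type DT40 cells were plated at 300 per well and equilibrated about 0.5 h at 37 C/5% CO2. Next, compounds in DMSO were added and exposure lasted 40 h. Finally, CellTiter-Glo was added for 30 min at room temperature and luminescence recorded.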
# [3] = qHTS assay for identifying genotoxic compounds that show differential cytotoxicity against isogenic chicken DT40 cell lines with known DNA damage response pathways - Rev3 mutant cell line (AID 743014); further: nearly all actives have a fitted effect of over 55% in size; further: potency means the concentration at half of the fitted maximal effect
# [4] = qHTS assay for identifying genotoxic compounds that show differential cytotoxicity against isogenic chicken DT40 cell lines with known DNA damage response pathways - Rad54/Ku70 mutant cell line (AID 743015); further: nearly all actives have a fitted effect of over 60% in size; further: potency means the concentration at half of the fitted maximal effect
# [5] = qHTS assay to identify small molecule antagonists of the androgen receptor (AR) signaling pathway - cell viability counter screen (AID 743033; further: nearly all actives have a fitted effect of over 45% in size; further: potency means the concentration at half of the fitted maximal effect)
# [6] = qHTS assay to identify small molecule antagonists of the androgen receptor (AR) signaling pathway using the MDA cell line - cell viability counter screen (AID 743041; further: nearly all actives have a fitted effect of over 45% in size)
# Procedure, shortened: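 Viability counter screen run alongside the AR antagonist reporter: cells seeded 5 h before compound, R1881 added, 16 h incubation at 37C without CO2, fluorescent CellTiter-Fluor signal quantified.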
# [7] = qHTS assay to identify small molecule antagonists of the thyroid receptor (TR) signaling pathway - cell viability counter screen (AID 743064); further: nearly all actives have a fitted effect of over 50% in size; further: potency means the concentration at half of the fitted maximal effect
# Procedure, shortened: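 Rat GH3 pituitary tumor cells stably expressing two TR response elements driving luciferase were plated, rested 4 h, then dosed with library compounds and T3 (1 nM final). After 23.5 h at 37 °C, CellTiter-Fluor was added for 30 min and fluorescence recorded.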
# [8] = qHTS assay to identify small molecule antagonists of the thyroid receptor (TR) signaling pathway (AID 743065); further: nearly all actives have a fitted effect of over 55% in size; further: potency means the concentration at half of the fitted maximal effect
# Procedure, shortened: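 GH3.TRE-Luc rat pituitary cells carrying two TR response elements driving luciferase were plated for 4 h, given compound plus 1 nM T3 (final), and incubated 23.5 h at 37 C. ONE-Glo luminescence measured reporter inhibition; CellTiter-Fluor fluorescence tracked cytotoxicity.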
# [9] = system: thyroid hormone receptor (rat, GH3 cells); assay: qHTS assay to identify small molecule agonists of the thyroid receptor (TR) signaling pathway (AID 743066; calls by dose curve)
# [10] = qHTS assay to identify small molecule antagonists of the estrogen receptor alpha (ER-alpha) signaling pathway - cell viability counter screen (AID 743074; calls by dose curve;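 further: HEK293 cells carrying ER-alpha-UAS-bla reporter stimulated with 17beta-estradiol; nearly all actives have a fitted effect of over 45% in size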)
# [11] = qHTS assay to identify small molecule antagonists of the estrogen receptor alpha (ER-alpha) signaling pathway using the BG1 cell line - cell viability counter screen (AID 743081);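 further: compound given together with 17beta-estradiol as the ER stimulus; nearly all actives have a fitted effect of over 45% in size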
# Aromatase (Homo sapiens) = Aromatase (Homo sapiens) (UniProt P11511); assay: qHTS assay to identify aromatase inhibitors (AID 743083); further: nearly all actives have a fitted effect of over 55% in size; further: potency means the concentration at half of the fitted maximal effect
# [12] = target: Estrogen receptor (Homo sapiens) (UniProt P03372); assay: qHTS assay to identify small molecule antagonists of the estrogen receptor alpha (ER-alpha) signaling pathway (AID 743069; active means well fitted curve in the direction sought with a large enough effect in the signal ratio in the repeat runs, not every such curve was filed as active; inconclusive means weak or mixed curves, or effect the other way; inactive means no such curve, though single readings can be large or run the other way; the % refers to the signal ratio; further: potency means the concentration at half of the fitted maximal effect)
# Procedure, shortened: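 Estradiol-stimulated ER-alpha-UAS-bla HEK293 cells, 18 hr compound exposure at 37C. LiveBLAzer B/G substrate, 2 hr RT, fluorescence read.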
# [13] = target: Estrogen receptor (Homo sapiens) (UniProt P03372); assay: qHTS assay to identify small molecule agonists of the estrogen receptor alpha (ER-alpha) signaling pathway (AID 743075; calls by dose curve;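 further: HEK293 GripTite cells with ER-alpha and UAS-driven beta-lactamase reporter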; further: potency means the concentration at half of the fitted maximal effect)
# [14] = target: Estrogen receptor (Homo sapiens) (UniProt P03372); assay: qHTS assay to identify small molecule agonists of the estrogen receptor alpha (ER-alpha) signaling pathway using the BG1 cell line (AID 743079); further: nearly all actives have a fitted effect of over 20% in size; further: potency means the concentration at half of the fitted maximal effect
# [15] = qHTS assay to identify small molecule antagonists of the estrogen receptor alpha (ER-alpha) signaling pathway using the BG1 cell line (AID 743080; calls by dose curve;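 further: BG1 cells stimulated with 17beta-estradiol alongside compound; nearly all actives have a fitted effect of over 25% in size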; further: potency means the concentration at half of the fitted maximal effect)
# Procedure, shortened: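 Readout is ONE-Glo luminescence, taken 30 min at room temperature after reagent addition, preceded by a CellTiter-Fluor viability read; BG1-Luc-4E2 cells had received compound and 17beta-estradiol for 21.5 h at 37 C.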
# [16] = target: Androgen receptor (Homo sapiens) (UniProt P10275); assay: qHTS assay to identify small molecule antagonists of the androgen receptor (AR) signaling pathway (AID 743035; active means well fitted inhibition curve with a large enough effect in the signal ratio in the repeat runs, not every such curve was filed as active; inconclusive means weak or mixed curves, or effect the other way; inactive means no such curve, though single readings can be large or run the other way; the % refers to the signal ratio; further: potency means the concentration at half of the fitted maximal effect)
# Procedure, shortened: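 Beta-lactamase FRET read (2 h RT incubation with LiveBLAzer B/G) following 16 h of compound plus R1881 treatment of AR-UAS-bla HEK293 cells, which had been pre-incubated 4 h at 37C.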
# [17] = target: Androgen receptor (Homo sapiens) (UniProt P10275); assay: qHTS assay to identify small molecule agonists of the androgen receptor (AR) signaling pathway (AID 743036; active means well fitted activation curve with a large enough effect in the signal ratio in the repeat runs, with a control signal flat, not every such curve was filed as active; inconclusive means weak or mixed curves, or effect the other way; inactive means no such curve, though single readings can be large or run the other way; the % refers to the signal ratio)
# Procedure, shortened: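 Quantitative HTS of the Tox21 10K library in HEK293 cells bearing a stably integrated UAS-controlled beta-lactamase reporter. Compound exposure lasted 16 h at 37C. Reporter activity was detected by FRET substrate fluorescence after 2 h at room temperature.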
# [18] = target: Androgen receptor (Homo sapiens) (UniProt P10275); assay: qHTS assay to identify small molecule agonists of the androgen receptor (AR) signaling pathway using the MDA cell line (AID 743040; further: nearly all actives have a fitted effect of over 20% in size); details: MDA-kb2 AR-luc cells, MMTV luciferase, 16 h; activity change: at 70.3 µM (top of the series), stronger effect = higher value
# Procedure, shortened: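 Luminescence from ONE-Glo, read after 30 min at room temperature, reflects MMTV-driven luciferase in MDA-kb2 cells (AR- and GR-responsive). Treatment lasted 16 h at 37C, 0% CO2.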
# [19] = target: Androgen receptor (Homo sapiens) (UniProt P10275); assay: qHTS assay to identify small molecule antagonists of the androgen receptor (AR) signaling pathway using the MDA cell line (AID 743042; further: nearly all actives have a fitted effect of over 55% in size; further: potency means the concentration at half of the fitted maximal effect)
# Procedure, shortened: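 MDA-kb2 cells (human breast carcinoma, stably carrying an MMTV-luciferase reporter responsive to AR and GR) were plated at 3,000 cells/well and preincubated 5 hr at 37C, then given compound plus R1881 agonist for 16 h. ONE-Glo luminescence was read.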
# Sequence of Androgen receptor (Homo sapiens) (P10275 whole entry, looked up): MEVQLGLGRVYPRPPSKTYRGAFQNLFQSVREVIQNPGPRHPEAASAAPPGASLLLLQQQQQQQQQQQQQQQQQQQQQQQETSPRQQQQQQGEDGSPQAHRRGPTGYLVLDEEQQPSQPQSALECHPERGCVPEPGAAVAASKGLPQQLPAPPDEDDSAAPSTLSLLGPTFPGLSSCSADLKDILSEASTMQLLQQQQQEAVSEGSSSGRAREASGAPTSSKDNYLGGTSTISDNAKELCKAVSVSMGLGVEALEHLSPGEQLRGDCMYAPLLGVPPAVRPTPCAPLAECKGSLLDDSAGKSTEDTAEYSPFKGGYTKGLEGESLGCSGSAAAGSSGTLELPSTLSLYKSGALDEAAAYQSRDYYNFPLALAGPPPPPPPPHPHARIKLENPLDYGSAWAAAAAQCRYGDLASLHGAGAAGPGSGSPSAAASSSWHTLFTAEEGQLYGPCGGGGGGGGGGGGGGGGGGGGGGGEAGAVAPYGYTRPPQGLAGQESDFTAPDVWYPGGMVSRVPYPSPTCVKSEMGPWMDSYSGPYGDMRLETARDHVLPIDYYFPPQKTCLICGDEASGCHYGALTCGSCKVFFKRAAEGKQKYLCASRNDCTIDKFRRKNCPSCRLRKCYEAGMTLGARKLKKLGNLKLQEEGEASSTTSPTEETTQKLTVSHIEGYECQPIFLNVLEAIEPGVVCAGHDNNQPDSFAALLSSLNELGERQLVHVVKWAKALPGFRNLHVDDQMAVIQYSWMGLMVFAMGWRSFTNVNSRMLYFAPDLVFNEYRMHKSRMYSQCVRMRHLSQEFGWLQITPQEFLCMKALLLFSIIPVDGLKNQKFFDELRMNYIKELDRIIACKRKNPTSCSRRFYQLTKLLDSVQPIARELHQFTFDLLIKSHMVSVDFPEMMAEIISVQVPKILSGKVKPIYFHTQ
# Sequence of Aromatase (Homo sapiens) (P11511 whole entry, looked up): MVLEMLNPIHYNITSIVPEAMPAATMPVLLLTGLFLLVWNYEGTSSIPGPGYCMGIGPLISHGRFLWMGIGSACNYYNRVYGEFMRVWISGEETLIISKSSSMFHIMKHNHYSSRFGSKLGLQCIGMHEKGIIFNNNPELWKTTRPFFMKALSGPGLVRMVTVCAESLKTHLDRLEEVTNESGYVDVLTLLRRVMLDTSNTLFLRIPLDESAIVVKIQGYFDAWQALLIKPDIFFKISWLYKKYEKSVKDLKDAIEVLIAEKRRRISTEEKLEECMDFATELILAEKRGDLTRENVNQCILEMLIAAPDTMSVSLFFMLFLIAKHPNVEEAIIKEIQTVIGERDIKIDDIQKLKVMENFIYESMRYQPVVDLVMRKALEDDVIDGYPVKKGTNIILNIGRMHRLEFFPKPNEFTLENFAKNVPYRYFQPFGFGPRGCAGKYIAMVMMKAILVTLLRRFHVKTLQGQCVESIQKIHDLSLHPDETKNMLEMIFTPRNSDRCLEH
# Sequence of Estrogen receptor (Homo sapiens) (P03372 whole entry, looked up): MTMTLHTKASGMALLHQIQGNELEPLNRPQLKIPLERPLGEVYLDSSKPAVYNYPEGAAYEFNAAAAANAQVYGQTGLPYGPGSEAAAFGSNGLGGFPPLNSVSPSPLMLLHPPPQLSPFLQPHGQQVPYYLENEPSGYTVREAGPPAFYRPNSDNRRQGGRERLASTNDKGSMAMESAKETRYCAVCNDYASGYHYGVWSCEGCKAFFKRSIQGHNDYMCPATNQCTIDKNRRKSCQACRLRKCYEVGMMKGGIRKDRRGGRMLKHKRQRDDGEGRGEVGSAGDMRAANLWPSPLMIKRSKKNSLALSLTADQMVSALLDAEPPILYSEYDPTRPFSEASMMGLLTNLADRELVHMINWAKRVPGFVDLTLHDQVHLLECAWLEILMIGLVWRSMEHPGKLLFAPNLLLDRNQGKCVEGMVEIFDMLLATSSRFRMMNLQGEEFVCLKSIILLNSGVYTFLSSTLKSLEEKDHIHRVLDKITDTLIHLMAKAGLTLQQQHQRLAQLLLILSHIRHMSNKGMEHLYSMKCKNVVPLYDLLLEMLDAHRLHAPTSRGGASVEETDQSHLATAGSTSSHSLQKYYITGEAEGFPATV
Compound,Potency [1],Potency [2],Potency [3],Potency [4],Potency [5],Potency [6],Potency [7],Potency [8],Potency [9],Potency [10],Potency [11],Potency (Aromatase (Homo sapiens)),Potency [12],Potency [13],Potency [14],Potency [15],Potency [16],Potency [17],Potency [18],Potency [19]
C=CCN(CC=C)C(=O)C(Cl)Cl,inactive,inactive,inactive,inactive,inactive,inactive,inactive,inactive,inactive,inactive,inactive,inactive,–,–,–,–,–,–,–,–
O=P(Oc1ccccc1)(Oc1ccccc1)Oc1ccccc1,–,54.2 µM (active) and 48.6 µM (active),60.8 µM (active) and 48.6 µM (active),38.4 µM (active) and 27.3 µM (active),inactive,inactive,inactive,inactive,inactive,inactive,inactive,inactive,inactive,inactive,6.08 µM (active),inactive,–,–,–,–
CC(C)Oc1cc(-n2nc(C(C)(C)C)oc2=O)c(Cl)cc1Cl,–,5.45 µM (active),6.11 µM (active),60.3 µM (active) and 4.86 µM (active),11 µM (active),inactive,53.7 µM (active),67.6 µM (active),inactive,inactive,inactive,60.3 µM (active) and 17.2 µM (active),61.6 µM [inconclusive] (active),inactive,–,47.9 µM (active),43 µM (active) and 12.3 µM (active),inactive,inactive,38.6 µM (active)
CCC(CC)Nc1c([N+](=O)[O-])cc(C)c(C)c1[N+](=O)[O-],inactive,–,inactive,inactive and 54.4 µM (active),inactive,inactive,–,–,inactive,inactive,inactive,–,–,–,–,–,–,–,–,–
Oc1ccc(-c2ccccc2)cc1,inactive,inactive,60.3 µM (active),inactive,inactive,inactive,–,–,inactive,inactive,inactive,inactive,inactive,–,–,–,–,–,–,–
O=Cc1ccco1,inactive,inactive,inactive,inactive,inactive,inactive,inactive,inactive,inactive,inactive,inactive,inactive,–,–,–,–,–,–,–,–
c1ccc(-c2cccc(-c3ccccc3)c2)cc1,inactive,–,–,–,inactive,inactive,inactive,inactive,inactive,inactive,inactive,inactive,inactive,inactive,21.9 µM (active) and 10.9 µM (active),–,–,–,–,–
C[C@]12CCC(=O)C(O)=C1CC[C@@H]1[C@@H]2CC[C@]2(C)C(=O)CC[C@@H]12,inactive,29.8 µM (active) and 26.6 µM (active),–,29.8 µM (active) and 26.6 µM (active),inactive,inactive,inactive,inactive,inactive,inactive,inactive,75 nM (active) and 53.1 nM (active) and 27.3 nM (active),–,23.9 µM [activator] (active) and 21.3 µM [activator] (active) and 34.7 µM [activator] (active),11.9 µM (active) and 5.96 µM (active) and 5.45 µM (active),inactive,–,–,–,–
CN(C)C(=O)Nc1ccc(Cl)cc1,inactive,inactive,–,–,inactive,inactive,inactive,inactive,inactive,inactive,inactive,inactive,–,–,–,–,–,–,–,–
CC(C)(OOC(C)(C)c1ccccc1)c1ccccc1,inactive,inactive and 54.5 µM (active),–,30.6 µM (active),inactive,inactive,42.7 µM (active),53.7 µM (active) and 43.3 µM (active),inactive,inactive,inactive,inactive,–,–,–,–,inactive,inactive,inactive,inactive
O=C(O)C(F)(F)C(F)(F)C(F)(F)C(F)(F)C(F)(F)C(F)(F)C(F)(F)F,inactive,inactive,inactive,inactive,inactive,inactive,inactive,inactive,inactive,inactive,inactive,inactive,–,–,–,–,–,–,–,–
CCOP(=S)(OCC)O/N=C(\C#N)c1ccccc1,inactive,inactive,inactive,inactive,inactive,inactive,inactive,inactive,inactive,inactive,inactive,inactive,–,–,–,–,–,–,–,–
Cc1ccc(OP(=O)(Oc2ccc(C)cc2)Oc2ccc(C)cc2)cc1,inactive,–,38.6 µM (active),43.2 µM (active) and 48.6 µM (active),inactive,–,inactive,inactive,inactive,inactive,inactive,inactive,–,–,–,–,–,–,–,–
N[C@@H](Cc1ccc(N(CCCl)CCCl)cc1)C(=O)O,inactive,944 nM (active) and 8.28 µM (active),75 nM (active) and 117 nM (active),2.37 µM (active) and 8.28 µM (active),inactive,inactive,10.6 µM (active) and 26.2 µM (active),–,–,–,inactive,–,–,–,–,–,–,–,–,–
O=[N+]([O-])c1c(Cl)c(Cl)c(Cl)c(Cl)c1Cl,–,61.1 µM (active),inactive,inactive and 61.1 µM (active),inactive,inactive,54.5 µM (active),–,inactive,inactive,inactive,inactive and 61.1 µM (active),inactive,inactive,inactive,inactive,–,inactive,inactive,inactive and 43.3 µM (active)
O=C1C=CC(=O)C=C1,inactive,inactive and 9.69 µM (active),inactive and 9.69 µM (active),inactive and 10.9 µM (active),inactive,inactive,inactive,inactive,inactive,inactive,inactive,inactive,–,–,–,–,–,–,–,–
